In PubChem BioAssay (EPA / NIEHS) one finds outcome and AC50 data, which are given here for 30 molecules.

The source made the active and inactive calls. The calls were made as follows: active = hit-call score of the fitted dose curve at least 0.9, where 1 is the maximum; inactive = score below 0.9.

Transcription factor E2F1 (Homo sapiens), sequence (Q01094 whole entry, looked up): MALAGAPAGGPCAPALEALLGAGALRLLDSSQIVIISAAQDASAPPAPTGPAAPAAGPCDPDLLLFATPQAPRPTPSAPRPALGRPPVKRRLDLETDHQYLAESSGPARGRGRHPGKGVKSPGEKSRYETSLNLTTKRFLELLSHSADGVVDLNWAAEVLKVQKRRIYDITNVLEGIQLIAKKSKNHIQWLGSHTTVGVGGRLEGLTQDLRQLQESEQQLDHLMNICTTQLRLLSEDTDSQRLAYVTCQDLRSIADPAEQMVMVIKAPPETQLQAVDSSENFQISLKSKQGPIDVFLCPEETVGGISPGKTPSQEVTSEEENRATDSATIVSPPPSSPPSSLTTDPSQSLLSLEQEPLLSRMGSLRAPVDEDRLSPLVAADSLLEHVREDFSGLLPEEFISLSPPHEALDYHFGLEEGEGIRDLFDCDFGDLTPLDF

The target of the first assay is Transcription factor E2F1 (Homo sapiens) (UniProt Q01094). Put plainly: ATG_E2F_CIS: Attagene CIS-FACTORIAL HepG2 Assay for human E2F Transcription Factor 1 (AID 2282935). The following applies: HepG2 Attagene cis-reporter, E2F reporter RNA transcripts; actives raise or lower the signal. The method in brief:
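Total RNA from 24 h-treated, reporter-transfected HepG2 cells undergoes DNase I treatment, oligo(dT) reverse transcription, PCR and 6-FAM primer extension before capillary electrophoresis.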
In the case of `Nc1ccc2c(c1)C(=O)c1ccccc1C2=O`, the call was inactive.

On to `CCCCCCC(=O)OCC`, for which the outcome was inactive.

With `CCCCN(CCCC)CCCC`, the call was inactive.

In the case of `Cc1nc(C)nc(N2C[C@@H](C)N(c3ccnc([C@@H](C)O)n3)[C@@H](C)C2)n1`, the molecule was classed as inactive.

As to `CC(=O)OCCOCCOCCOC(C)=O`, the outcome was inactive.

On to `CCOC(=O)CCC(=O)OCC`, for which the molecule was called inactive.

With `CC(=O)Oc1ccccc1C(=O)O`, the outcome was inactive.

Regarding `C[Si]1(C)O[Si](C)(C)O[Si](C)(C)O[Si](C)(C)O1`, the molecule was called inactive.

As to `C=CCc1ccc(O)c(OC)c1`, the result was inactive.

Take `Cc1cccc(C)c1O`: the molecule was classed as inactive.

In the case of `CCCCCC(=O)O`, the molecule was called inactive.

As to `Cc1ccccc1Cl`, the molecule was called inactive.

In the case of `Cc1cccc(Nc2cc(Cl)nc(SCC(=O)O)n2)c1C`, the outcome was inactive.

Turning to `CCOC(=O)C(C)(C)Oc1ccc(Cl)cc1`, the outcome was inactive.

Take `CCCCOC(=O)CCCCCCCCC(=O)OCCCC`: the call was inactive.

Regarding `CCc1c(C(=O)NN2CCCCC2)nn(-c2ccc(Cl)cc2Cl)c1-c1ccc(Br)cc1`, the call was inactive.

For the molecule `Oc1ccc2c(c1)OC[C@@H](N1CCC(O)(c3ccc(F)cc3)CC1)[C@H]2O`, the outcome was inactive.

As for `CCCCCCCCCCCCCCCCCC(=O)O`, the call was inactive.

As to `O=C(N[C@@H](Cc1ccccc1)[C@@H](O)C(=O)N1C[C@@H](O)[C@@H](O)C1)c1cc2cc(Cl)ccc2[nH]1`, the outcome was inactive.

With `CCCCCCCC=O`, the call was inactive.

System in another assay: not listed separately
Put plainly: ATG_E_Box_CIS: Attagene CIS-FACTORIAL HepG2 Assay for human Enhancer Box (E-box) (AID 2282936). The following applies: HepG2 E-box cis-reporter transcription, actives raise or lower the signal. The method in brief:
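DMSO served as negative control and baseline for bidirectional fitting. Human hepatoma HepG2 cells, transiently transfected with cis-reporter constructs, were dosed 24 h; reporter mRNA read by RT-PCR and capillary electrophoresis.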
Take `Nc1ccc2c(c1)C(=O)c1ccccc1C2=O`: the result was inactive.

For the molecule `CC(=O)C(C)=CC1C(C)=CCCC1(C)C` (stereo not given), the result was inactive.

As to `CCCCCCC(=O)OCC`, the result was inactive.

As for `CCCCN(CCCC)CCCC`, the outcome was inactive.

As for `Cc1nc(C)nc(N2C[C@@H](C)N(c3ccnc([C@@H](C)O)n3)[C@@H](C)C2)n1`, the outcome was inactive.

On to `CC(=O)OCCOCCOCCOC(C)=O`, for which the result was inactive.

For the molecule `CCOC(=O)CCC(=O)OCC`, the result was inactive.

On to `CC(=O)Oc1ccccc1C(=O)O`, for which the outcome was inactive.

With `CC(=O)OC/C=C(\C)CCC=C(C)C`, the outcome was inactive.

On to `CC(C)c1ccc(C(=O)N=C(N)N)cc1S(C)(=O)=O`, for which the result was inactive.

Consider `Cc1ccc(Cl)cc1`, for which the outcome was inactive.

Regarding `C[Si]1(C)O[Si](C)(C)O[Si](C)(C)O[Si](C)(C)O1`, the outcome was inactive.

Turning to `C=CCc1ccc(O)c(OC)c1`, the result was inactive.

With `COc1cccc2c1C(=O)c1c(O)c3c(c(O)c1C2=O)C[C@@](O)(C(=O)CO)C[C@@H]3O[C@H]1C[C@H](N)[C@H](O)[C@H](C)O1`, the AC50 (as a rule, the midpoint of the concentration-response curve, whichever way the signal moves) was 1.85 µM (active).

As to `Cc1cccc(C)c1O`, the outcome was inactive.

`CCCCCC(=O)O`: the result was inactive.

In the case of `Oc1ccc2ccccc2c1N=Nc1ccccc1`, the outcome was inactive.

For `NS(=O)(=O)c1cc2c(cc1Cl)NCNS2(=O)=O`, the outcome was inactive.

Take `Cc1ccccc1Cl`: the result was inactive.

As for `COc1ccc2c(c1)c(CC(=O)O)c(C)n2C(=O)c1ccc(Cl)cc1`, the outcome was inactive.

Take `Cc1cccc(Nc2cc(Cl)nc(SCC(=O)O)n2)c1C`: the result was inactive.

`CCOC(=O)C(C)(C)Oc1ccc(Cl)cc1`: the outcome was inactive.

`CCCCOC(=O)CCCCCCCCC(=O)OCCCC`: the AC50 is 142 µM (active).

Turning to `CCc1c(C(=O)NN2CCCCC2)nn(-c2ccc(Cl)cc2Cl)c1-c1ccc(Br)cc1`, the result was inactive.

With `Oc1ccc2c(c1)OC[C@@H](N1CCC(O)(c3ccc(F)cc3)CC1)[C@H]2O`, the result was inactive.

Regarding `O=C(O)CCCCC(=O)O`, the result was inactive.

In the case of `CCCCCCCCCCCCCCCCCC(=O)O`, the result was inactive.

Turning to `CCCCCCCCCCCC(=O)OC`, the result was inactive.

As to `O=C(N[C@@H](Cc1ccccc1)[C@@H](O)C(=O)N1C[C@@H](O)[C@@H](O)C1)c1cc2cc(Cl)ccc2[nH]1`, the AC50 was 165 µM (active).

On to `CCCCCCCC=O`, for which the result was inactive.

System in a further assay: not listed separately
Put plainly: ATG_M_61_CIS: Attagene CIS-FACTORIAL HepG2 Assay for M61 Transcription Factor (Internal Marker) (AID 2282937). The following applies: HepG2 Attagene CIS-FACTORIAL M61 internal marker reporter; actives raise or lower the signal. The method, boiled down: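 Readout: fluorescent reporter mRNA fragments resolved by capillary electrophoresis after RT-PCR. Transiently transfected human HepG2 cells carried MRTU constructs reporting endogenous TF activity; 24 h chemical exposure; gain or loss of signal fitted relative to DMSO.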
As for `Nc1ccc2c(c1)C(=O)c1ccccc1C2=O`, the outcome was inactive.

`CC(=O)C(C)=CC1C(C)=CCCC1(C)C` (stereo not given): the result was inactive.

Take `CCCCCCC(=O)OCC`: the outcome was inactive.

With `CCCCN(CCCC)CCCC`, the outcome was inactive.

Take `Cc1nc(C)nc(N2C[C@@H](C)N(c3ccnc([C@@H](C)O)n3)[C@@H](C)C2)n1`: the molecule was classed as inactive.

As for `CC(=O)OCCOCCOCCOC(C)=O`, the molecule was called inactive.

Take `CCOC(=O)CCC(=O)OCC`: the result was inactive.

On to `CC(=O)Oc1ccccc1C(=O)O`, for which the molecule was called inactive.

For the molecule `CC(=O)OC/C=C(\C)CCC=C(C)C`, the molecule was called inactive.

For the molecule `CC(C)c1ccc(C(=O)N=C(N)N)cc1S(C)(=O)=O`, the outcome was inactive.

For the molecule `Cc1ccc(Cl)cc1`, the molecule was called inactive.

Take `C[Si]1(C)O[Si](C)(C)O[Si](C)(C)O[Si](C)(C)O1`: the outcome was inactive.

On to `C=CCc1ccc(O)c(OC)c1`, for which the call was inactive.

In the case of `COc1cccc2c1C(=O)c1c(O)c3c(c(O)c1C2=O)C[C@@](O)(C(=O)CO)C[C@@H]3O[C@H]1C[C@H](N)[C@H](O)[C@H](C)O1`, the outcome was inactive.

For the molecule `Cc1cccc(C)c1O`, the outcome was inactive.

As for `CCCCCC(=O)O`, the molecule was classed as inactive.

In the case of `Oc1ccc2ccccc2c1N=Nc1ccccc1`, the call was inactive.

Take `NS(=O)(=O)c1cc2c(cc1Cl)NCNS2(=O)=O`: the result was inactive.

In the case of `Cc1ccccc1Cl`, the result was inactive.

Regarding `COc1ccc2c(c1)c(CC(=O)O)c(C)n2C(=O)c1ccc(Cl)cc1`, the outcome was inactive.

`Cc1cccc(Nc2cc(Cl)nc(SCC(=O)O)n2)c1C`: the molecule was called inactive.

As to `CCOC(=O)C(C)(C)Oc1ccc(Cl)cc1`, the result was inactive.

On to `CCCCOC(=O)CCCCCCCCC(=O)OCCCC`, for which the call was inactive.

Consider `CCc1c(C(=O)NN2CCCCC2)nn(-c2ccc(Cl)cc2Cl)c1-c1ccc(Br)cc1`, for which the molecule was called inactive.

For the molecule `Oc1ccc2c(c1)OC[C@@H](N1CCC(O)(c3ccc(F)cc3)CC1)[C@H]2O`, the molecule was classed as inactive.

On to `O=C(O)CCCCC(=O)O`, for which the molecule was classed as inactive.

Take `CCCCCCCCCCCCCCCCCC(=O)O`: the molecule was called inactive.

`CCCCCCCCCCCC(=O)OC`: the call was inactive.

As to `O=C(N[C@@H](Cc1ccccc1)[C@@H](O)C(=O)N1C[C@@H](O)[C@@H](O)C1)c1cc2cc(Cl)ccc2[nH]1`, the result was inactive.

For the molecule `CCCCCCCC=O`, the outcome was inactive.
